Compound activity as filed in PubChem BioAssay.
Compounds with a hit are over-represented: about 1.9% of the library has one in this group of screens.
PERK inh – inhibitors of human PERK kinase. Q9NZJ5. CHO PERK-DD fusion, SEAP luminescence translation reporter. inhibition, % at 5.6 µM. 220,000 compounds, 0.17% hits. AID 1416;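 active = inhibition above the mean inhibition of all tested compounds plus 3 SD, set separately per screening campaign, cut at about 2.9% in these data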;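 also: PERK kinase domain activated by AP20187 dimerizer at 100 nM; 0% = DMSO with dimerizer and 100% = rapamycin at 8.4 µM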
eIF4H FP inh – inhibitors of RNA binding by human eIF4H; eIF4H fluorescence polarization binding assay; inhibition, % at 35 µM; 290,000 compounds, 0.94% hits;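 also: calls also rest on retests at 20 µM and on dose response follow-up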
PABP1 MLLE inh – inhibitors of microRNA-mediated deadenylation, human PABP1 MLLE binding | P11940 | GST-MLLE / FITC-PAM2 fluorescence polarization | inhibition, % at 20 µM | 360,000 compounds, 0.36% hits | AID 588489; in the data active = inhibition above about 35%, passing the limit was not always enough;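 also: plate controls were DMSO wells with GST-MLLE for no effect and wells lacking GST-MLLE protein for full effect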
Target sequence (P11940 whole entry, looked up): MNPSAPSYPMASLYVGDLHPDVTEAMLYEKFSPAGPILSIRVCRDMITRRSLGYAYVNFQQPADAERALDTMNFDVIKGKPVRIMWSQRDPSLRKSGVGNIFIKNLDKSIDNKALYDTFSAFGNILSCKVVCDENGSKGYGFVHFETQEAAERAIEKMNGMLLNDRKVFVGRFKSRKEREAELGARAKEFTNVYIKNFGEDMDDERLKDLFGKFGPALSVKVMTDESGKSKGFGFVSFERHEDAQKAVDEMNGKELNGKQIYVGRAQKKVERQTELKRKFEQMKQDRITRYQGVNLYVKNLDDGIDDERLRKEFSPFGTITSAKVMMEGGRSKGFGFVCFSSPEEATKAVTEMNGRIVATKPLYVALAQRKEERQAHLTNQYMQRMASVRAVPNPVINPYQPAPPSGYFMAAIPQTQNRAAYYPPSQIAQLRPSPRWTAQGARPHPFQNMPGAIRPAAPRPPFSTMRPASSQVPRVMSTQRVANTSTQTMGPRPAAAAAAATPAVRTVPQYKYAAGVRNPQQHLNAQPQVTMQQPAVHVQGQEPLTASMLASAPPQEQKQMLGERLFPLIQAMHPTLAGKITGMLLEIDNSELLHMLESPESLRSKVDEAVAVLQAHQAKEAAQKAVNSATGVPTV
GRK2 aptamer HTS – blocks RNA aptamer binding to human GRK2; inhibition of aptamer binding, % at 10 µM; bead flow cytometry, FAM-aptamer displacement from GRK2; P25098; AID 488847; 330,000 compounds, 0.59% hits;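 active = inhibition of aptamer binding above 40%, roughly 3 SD of noise, on plates passing a quality check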;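 also: median bead fluorescence of bound FAM aptamer so fluorescent compounds give negative values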
PABP FP inh – blocks human PABP binding to poly(A) RNA; P11940; fluorescence polarization; inhibition, % at 35 µM; 290,000 compounds, 1% hits; AID 2014;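 also: calls also rest on retests at 20 µM and on dose response follow-up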
GRK2 inh confirm – human GRK2 inhibition confirmation, cherry pick 1; 2,000 compounds, 4% hits; shares compounds with GRK2 aptamer HTS; AID 504451; bead-bound GRK2, FAM-aptamer displacement, flow cytometry; aptamer displacement, % at 10 µM;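 active = aptamer displacement above 40%, near three times the noise of non-fluorescent compounds, on plates passing quality checks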;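 also: negative values mostly reflect intrinsic compound fluorescence rather than true enhancement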
Aptamer quench 1 – fluorescent aptamer quenching in GRK2 counter-screen dose response | fluorescence change (kMESF span), kMESF (test concentration not listed) | 110 tested, under 10 active | AID 504521 | shares compounds with GRK2 aptamer HTS | Fluorescent RNA aptamer beads, flow cytometry; active compounds read high;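 active = compounds whose bead fluorescence drops by more than 37 kMESF across the dose range, marking them as dye quenchers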
Aptamer quench SP – aptamer fluorescence quenching in GRK2 counter-screen; AID 504580; 2,000 tested, under 10 active; fluorescence response (% of DMSO), % at 10 µM; shares compounds with GRK2 aptamer HTS; Carboxyfluorescein RNA aptamer on beads, flow cytometry quenching; active compounds read low;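 active = compounds that quench the bead-bound fluorescent RNA probe, cutting fluorescence to under half of the solvent control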;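 also: counterscreen run without GRK2 so only probe quenching by compound is measured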
GRK2 confirm 2 – human GRK2 inhibition confirmation, cherry pick 2; shares compounds with GRK2 aptamer HTS; bead-bound GRK2, FAM-aptamer displacement, flow cytometry; inhibition of aptamer binding, % at 10 µM; 360 tested, under 10 active;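 active = inhibition of aptamer binding above 40%, about triple the noise seen with nonglowing compounds, on plates passing quality control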;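 also: negative values mostly come from compounds that fluoresce themselves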
FAM quench SP – quenches fluorescent RNA aptamer, GRK2 hit artifact | fluorescence response vs DMSO, % at 10 µM | 360 tested, under 10 active | shares compounds with GRK2 aptamer HTS | carboxyfluorescein RNA aptamer beads, flow cytometry quenching; active compounds read low | AID 588494;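 active = response vs DMSO under 50%, meaning signal dropped by over half, treated as fluorescence quencher; inconclusive = no clear call, values can overlap the other calls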;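 also: labelled aptamer on streptavidin beads without GRK2 as a quench counter-screen; 100% = bead fluorescence of DMSO wells and lower means quenching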
Numbers without * were called inactive; ? = inconclusive; . = no result given. Unless noted, no rule for the calls is given here.

SMILES	PERK inh	eIF4H FP inh	PABP1 MLLE inh	GRK2 aptamer HTS	PABP FP inh	GRK2 inh confirm	Aptamer quench SP	others
CCc1nc(SCC(=O)c2ccc3c(c2)OCCO3)c2ccccc2n1	-1	-11	26	7	8	.	.
O=C(CN1C(=O)NC(c2ccccc2)(c2ccccc2)C1=O)N1CCOCC1	.	.	14	0	.	.	.
[O-]/C(=C(\C(=S)Nc1ccc(Cl)cc1)[n+]1ccccc1)c1ccc(OC(F)F)cc1	-1	-5	22	53*	-3	1	105
O=C(NCc1ccco1)c1cccc(NC(=O)c2ccccc2)c1	0	-4	-18	0	9	-3	106
O=C(COc1ccc(/C=N/NC(=O)c2cc3ccccc3o2)cc1Cl)Nc1ccccc1	0	-2	-30	54*	-5	23	123
Cc1ccc2nc(N3CCN(c4ccccc4F)CC3)c(C=O)c(=O)n2c1	0	58	17	64*	21*	0	100
CC(C)(CNC(=O)c1cc(-c2ccc(Cl)s2)nc2ccccc12)N1CCOCC1	.	.	3	52*	.	-4	101
CCOc1ccc2c(c1)c(N=O)c(O)n2C	1	-7	-3	0	14	.	.
Cn1ncc2cc3c(Nc4ccc(Cl)cc4)cccc3nc21	.	.	-5	.	.	.	.
CCc1ccc(/C([O-])=C(/C(=S)NCCN2CCOCC2)[n+]2ccccc2)cc1	1	6	7	72*	-16	-5	104
CC(=O)c1c(C)[nH]c(-c2ccccc2)nc1=S	-1	6	25	2	-8	.	.
CN(CC(=O)Nc1c(Cl)cccc1Cl)C(=O)CCc1nc2sc3c(c2c(=O)[nH]1)CCCC3	.	.	-33	0	.	-1	94
Nc1nonc1-c1nc2ccccc2n1CC(=O)O	0	7	-7	0	18	.	.
CCc1c(O)nc(SCC(=O)Nc2ccccc2)n(-c2ccccc2C)c1=O	.	.	35	.	.	.	.
Cc1ccc(C(=O)C2CC2)c(C)c1	.	.	11	.	.	.	.
O=C(/C=C/c1ccco1)OCC(=O)N1CCCCC1	.	.	0	76*	.	48*	93	Aptamer quench 1=-2.7
CCC(C)(C)NC(=O)c1ccc2c(c1)S(=O)(=O)c1ccccc1C2=O	-3	1	1	54*	14	-1	99
Cc1ccc2[nH]c(CNC(=O)c3ccc(F)cc3)cc2c1	.	-8	-6	6	3	.	.
Cn1c(=O)c2c(SCc3cccc(C(F)(F)F)c3)nc(-c3ccco3)nc2n(C)c1=O	1	-7	3	1	-4	.	.
Cc1cc(=O)[nH]c(SCc2cccc3ccccc23)n1	.	3	-2	10	1	-1	107
Cc1ccc(NC(=S)NC(=O)C2CCCC2)c(Br)c1	.	.	21	0	.	.	.
Cc1cc(Cl)ccc1C(=O)C1CCCN(C(=O)c2cc(C(C)C)no2)C1 (stereo not drawn)	0	-2	5	0	2	.	.
Cc1ccc(-n2c(C)nnc2SCC(=O)N(C)c2c(N)n(Cc3ccccc3)c(=O)[nH]c2=O)cc1	.	.	-16	0	.	.	.
COc1ccccc1/C=C/C(=O)OCC(=O)N1CCc2ccccc21	.	.	3	95*	.	-4	102
CC(C)(C)C1CCc2c(sc(NC(=O)C3CC=CCC3C(=O)O)c2C#N)C1 (stereo not drawn)	1	9	-8	6	8	.	.
SMILES	PERK inh	eIF4H FP inh	PABP1 MLLE inh	GRK2 aptamer HTS	PABP FP inh	GRK2 inh confirm	Aptamer quench SP	others
O=[N+]([O-])c1cc(C(F)(F)F)ccc1Sc1nccn1Cc1ccccc1	0	-6	12	4	-2	.	.
Cc1cc(C)cc(NC(=O)COC(=O)COc2ccc(N(C)S(=O)(=O)c3cccs3)cc2)c1	.	.	-12	41*	.	-3	98
O=C(COC(=O)C1CC1)Nc1ccc(Cl)cn1	.	.	-12	53*	.	4	96
O=C(NCc1ccccc1)c1ccc(S(=O)(=O)N2CCCCCC2)cc1	.	.	-32	.	.	.	.
O=C1NC(=O)c2cc(NC(=O)C3CCCCC3)ccc21	-1	-5	-11	100*	-5	-9	99
COc1ccc(CC(=O)N2CCN=C2SCc2ccc([N+](=O)[O-])cc2)cc1	1	-10	-4	4	-1	.	.
Cc1ccnn1CCC(=O)N1CCCC(CCC(=O)NCc2ccccc2F)C1 (stereo not drawn)	0	2	2	3	-9	0	99
C=C(C)C(=O)Nc1cccc(C2=NOC3(C2)C[C@H](C(N)=O)N(C(=O)c2ccccc2)C3)c1 (stereo partly drawn)	.	91*	-4	48*	62*	20	119	Aptamer quench 1=4.2
C#CCOCCOCCOCCNc1nc(N2CCN(C(=O)[C@H](Cc3cc4ccccc4[nH]3)n3cc([C@@H](N)CC(C)C)nn3)CC2)nc(N2CCN(C(=O)[C@H](Cc3cc4ccccc4[nH]3)n3cc([C@@H](N)CC(C)C)nn3)CC2)n1	1	-3	-3	70*	14	-49	96
CC(C)C[C@@H](CN(C)N=O)N(C[C@H](Cc1ccccc1)N(CCc1ccccc1)N=O)N=O	1	-6	-8	2	1	.	.
CC(C)NC[C@H](O)COc1cccc2ccccc12	.	.	8	13	.	3	96
C=CCNc1nc(NCc2ccccc2)c(C#N)c2c1CN(C)CC2	0	?	22	0	?	.	.
O=C(COC(=O)Cc1ccc(-c2ccccc2)cc1)NCc1ccccc1	0	-5	-30	0	4	-3	79
O=C(C1CCN(c2ccc(N3CCOCC3)nn2)CC1)N1CCc2ccccc2C1	-1	-10	2	0	-2	3	97
O=C(c1ccccn1)C1CCCN(Cc2cn[nH]c2-c2cc3ccccc3o2)C1 (stereo not drawn)	0	4	-9	90*	-5	2	100
Cc1c(NS(=O)(=O)c2cc(C(=O)NC(C)c3ccccc3)ccc2Cl)c(=O)n(-c2ccccc2)n1C (stereo not drawn)	.	.	-1	.	.	.	.
CC(C)(C)NC(=O)NC(=O)CSc1n[nH]c(-c2ccccc2Br)n1	1	-6	-3	0	-3	.	.
CCc1ccc(NS(=O)(=O)c2cccc3nonc23)cc1	1	1	-20	2	0	.	.
O=C(NC1CCCC1)C(c1ccsc1)N(Cc1ccccc1)C(=O)Cc1cccs1 (stereo not drawn)	0	-11	-11	15	-12	-4	106
O=C(O)C1Nc2ccc(OC(F)(F)F)cc2C2C=CCC12 (stereo not drawn)	.	.	.	29	.	.	.
